Experimental data taken from the supplement of paper PMC10811239.

system: LEGO organoid PT (PTEN-/-; TP53-/-); experiment: bioluminescence (viable cell) signal fold change after vs before treatment, normalised to DMSO (ratio); higher = more tumour cell growth / less inhibition; details: 10 µM; treatment time 6 days
Procedure: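 Luc2-labelled iPSC-derived glioblastoma-like organoids (LEGOs, genotypes PT = PTEN-/-;TP53-/-, PTCC = plus CDKN2A/B-/-, PTN = plus NF1-/-) were treated with 10 uM drug for 6 days (applied every other day) at 37 C. Bioluminescence imaging was done before treatment and 2 days after the last dose. BLI signals were normalised to the DMSO control on the same day and then to the pre-treatment signal (N=3).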

| Structure (SMILES) | bioluminescence |
| --- | --- |
| CN1C(C(=O)Nc2ccccn2)=C(O)c2ccccc2S1(=O)=O [Piroxicam] | 1.07 |
| CS(=O)(=O)O.Cc1ccc(NC(=O)c2ccc(CN3CCN(C)CC3)cc2)cc1Nc1nccc(-c2cccnc2)n1 [Imatinib Mesylate] | 0.751 |
| COc1cccc2c1C(=O)c1c(O)c3c(c(O)c1C2=O)C[C@@](O)(C(=O)CO)C[C@@H]3O[C@H]1C[C@H](N)[C@@H](O)[C@H](C)O1.Cl [Epirubicin hydrochloride] | 0 |
| CCN1CCN(C(=O)N[C@@H](C(=O)N[C@@H]2C(=O)N3[C@@H]2SC(C)(C)[C@@H]3C(=O)[O-])c2ccccc2)C(=O)C1=O.[Na+] [Piperacillin sodium salt] | 1.08 |
| CC[C@@H]1/C=C(\C)C[C@H](C)C[C@H](OC)[C@H]2O[C@@](O)(C(=O)C(=O)N3CCCC[C@H]3C(=O)O[C@H](/C(C)=C/[C@@H]3CC[C@H](Cl)[C@H](OC)C3)[C@H](C)[C@@H](O)CC1=O)[C@H](C)C[C@@H]2OC [Pimecrolimus] | 1.29 |
| CC(=O)Oc1ccccc1C(=O)O [Aspirin] | 0.997 |
| CC1=C(/C=C/C(C)=C/C=C/C(C)=C/C(=O)O)C(C)(C)CCC1 [Tretinoin] | 0.834 |
| CO[C@H]1C[C@@H]2CC[C@@H](C)[C@@](O)(O2)C(=O)C(=O)N2CCCC[C@H]2C(=O)O[C@H]([C@H](C)C[C@@H]2CC[C@@H](OC(=O)C(C)(CO)CO)[C@H](OC)C2)CC(=O)[C@H](C)/C=C(\C)[C@@H](O)[C@@H](OC)C(=O)[C@H](C)C[C@H](C)/C=C/C=C/C=C/1C [Temsirolimus] | 1.26 |
